Assay outcomes: PubChem BioAssay, National Center for Advancing Translational Sciences (NCATS)
PNC inhibitor = perinucleolar compartment assembly inhibition; PC3M PTB-GFP, PNC prevalence imaging, 16 h; active compounds read low; AID 2417; actives 3.1% (n = 140,000); activity change (PNC), negative = inhibition, % at 10 µM;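 active means readout at or below -70, meaning at least 70% loss of cells showing the perinucleolar compartment, a nuclear body marking cancer cells; inconclusive means readout between -30 and a set limit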;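 further: plate controls were DMSO wells for no effect and camptothecin positive control wells for full effect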
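PC3M cells stably expressing PTB-GFP, 750–1000 cells/well, treated 16 h at 37 °C with compound (23 nl of library stock), in duplicate. After paraformaldehyde fixation and Hoechst stain, imaged at 20x; PNC prevalence scored by image analysis.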
GLA inh pH 4.5 = inhibitors of human alpha-galactosidase A at pH 4.5. 230,000 tested, under 10 active. AID 1467. P06280. activity change, negative = inhibition, % at 105 µM. purified enzyme, 4-MU-alpha-Gal fluorescence, pH 4.5;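 further: 0% = full activity with enzyme and -100% = basal without enzyme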
GLA spleen mod = inhibitors or activators of human alpha-galactosidase in spleen homogenate | actives 0.008% (n = 240,000) | human spleen homogenate, 4MU-alpha-Gal fluorescence, 40 min | Potency, µM (series often up to 80 µM), inactives show top-dose activity change, negative = inhibition, actives largely listed as inhibitors | AID 2107;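 further: potency means the concentration at half of the fitted maximal effect; 0% = enzyme with vehicle and -100% = no enzyme basal signal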
Target sequence (P06280 32-429 limits assumed): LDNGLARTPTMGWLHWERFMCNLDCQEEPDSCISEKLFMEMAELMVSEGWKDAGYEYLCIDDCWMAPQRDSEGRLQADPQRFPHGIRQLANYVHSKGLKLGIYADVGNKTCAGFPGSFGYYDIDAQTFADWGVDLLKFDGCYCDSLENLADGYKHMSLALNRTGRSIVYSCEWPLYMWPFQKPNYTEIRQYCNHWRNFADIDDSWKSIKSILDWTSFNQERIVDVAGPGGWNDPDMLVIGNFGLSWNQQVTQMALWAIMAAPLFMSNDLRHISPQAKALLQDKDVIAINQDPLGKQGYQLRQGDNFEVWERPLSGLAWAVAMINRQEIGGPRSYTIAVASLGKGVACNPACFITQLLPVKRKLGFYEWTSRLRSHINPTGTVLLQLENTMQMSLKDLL
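qHTS titration in buffer at pH 5.0. Alpha-galactosidase activity in spleen homogenate was measured via 4-methylumbelliferone release from 1 mM fluorogenic substrate after 40 min at 37C and a pH 10 stop. AC50 came from Hill fits of control-normalized data.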
ALDH1A1 inh = inhibitors of human aldehyde dehydrogenase 1A1 | Potency, µM (series often up to 75.3 µM), for the others: top-dose activity, negative = inhibition, most hits filed as inhibitors | AID 1030 | Purified ALDH1A1, NADH fluorescence, propionaldehyde substrate | actives 7.3% (n = 220,000); active means well fitted inhibition curve with a large enough effect, not every such curve was filed as active; inconclusive means small, poorly fitted or top-dose-only effect, or another doubt; inactive means no such curve, though single readings can be large or run the other way;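 further: potency means the concentration at half of the fitted maximal effect; plate controls were no enzyme wells and a reference inhibitor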
ALOX12 inhib = 12-hLO (ALOX12) enzyme inhibition; Potency, µM (titrated, usually from 57.1 µM), for the others: at the top dose activity change, negative = inhibition, most hits filed as inhibitors; P18054; purified 12-hLO, xylenol orange hydroperoxide absorbance; actives 0.12% (n = 150,000); further: potency means the concentration at half of the fitted maximal effect; nearly all actives have a fitted effect of over 55% in size
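Lipoxygenase turnover measured by absorbance at 573 and 405 nm after Fe-XO development. Human 12hLO 150 nM, arachidonate 40 uM, pH 7.0 Hepes buffer with detergent; 15 min compound preincubation, 30 min reaction.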
HPGD block = HPGD (human) dehydrogenase inhibition; P15428; actives 4.3% (n = 150,000); Potency, µM, without a hit: at the top dose activity change, negative = inhibition, usual class: inhibitors; purified HPGD, NADH fluorescence kinetic, PGE2 substrate; active means well fitted inhibition curve with a large enough effect, not every such curve was filed as active; inconclusive means small, poorly fitted or top-dose-only effect, or another doubt; inactive means no such curve, though single readings can be large or run the other way; further: potency means the concentration at half of the fitted maximal effect
Target sequence (P15428 whole entry, looked up): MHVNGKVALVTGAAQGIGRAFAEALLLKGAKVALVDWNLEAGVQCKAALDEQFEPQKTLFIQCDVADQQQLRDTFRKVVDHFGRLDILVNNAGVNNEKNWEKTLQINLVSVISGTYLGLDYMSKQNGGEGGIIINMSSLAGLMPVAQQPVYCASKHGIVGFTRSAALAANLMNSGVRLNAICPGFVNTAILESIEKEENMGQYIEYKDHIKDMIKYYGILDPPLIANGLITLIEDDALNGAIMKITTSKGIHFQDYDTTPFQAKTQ
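NADH formation kinetics: reaction with 30 uM PGE2 and 1 mM NAD+ (final), 20 nM enzyme, Tris-HCl pH 8 with Tween 20, after 15 min compound preincubation at room temperature. Fluorescence change, last versus first of five reads.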
The depositor's hits bear a star; [ ] = remark or other dose. Shown are actives, neighbours in structure and some others; about 10% of the full set was active somewhere. Unless noted, the call rests on the fitted dose curve; in most records, active means well fitted curve in the direction sought with a large enough effect; inconclusive means small, poorly fitted or top-dose-only effect, or another doubt; inactive means no such curve, though single readings can be large; an effect the other way counts as inactive or inconclusive. Unless noted, on the % scale 0 is the no-effect control and ±100 the full control effect.

`CC1=C([N+](=O)[O-])C(c2cccc(Br)c2)C2=C(N1)c1ccccc1C2=O` (stereo not drawn) gave PNC inhibitor -82.8*, GLA inh pH 4.5 -2.7, GLA spleen mod 5.9%, ALDH1A1 inh inconclusive, ALOX12 inhib -14.3% and HPGD block 15.8µM*.
For CN1CCN(CC(=O)Nc2nc(-c3c[nH]c4ccccc34)cs2)CC1 the results were GLA inh pH 4.5 6.1, GLA spleen mod 2.4% and ALDH1A1 inh inconclusive.
CC(C)[C@H](Nc1nc(-c2ccccc2)nc2c1oc1ccccc12)C(=O)O was read as PNC inhibitor 7.9, GLA inh pH 4.5 -11.1, GLA spleen mod 7.4%, ALDH1A1 inh 1.12µM*, ALOX12 inhib 1.3% and HPGD block 0.2%.
O=C(COC(=O)CCC(=O)c1cccs1)Nc1cc(S(=O)(=O)N2CCOCC2)ccc1Cl was read as PNC inhibitor -21.2, GLA inh pH 4.5 4.8, GLA spleen mod 6.6%, ALDH1A1 inh 22.4µM*, ALOX12 inhib -3.6% and HPGD block -6.9%.
Screening COC(=O)c1cc2c(cc1[N+](=O)[O-])OCO2 returned GLA inh pH 4.5 -1.3, GLA spleen mod 1.0% and ALDH1A1 inh -0.9%.
CCOc1ccc(C2C(C#N)=C(N)SC(N)=C2C#N)cc1OCC was read as PNC inhibitor 34.2, GLA inh pH 4.5 -1.1, GLA spleen mod -14.1%, ALDH1A1 inh inconclusive, ALOX12 inhib -20.6% and HPGD block 22.4µM*.
`CN1CCN(CCc2ccc(Cl)c(Cl)c2)CC1` gave GLA inh pH 4.5 -6.6, GLA spleen mod 1.5%, ALDH1A1 inh 9.9%, ALOX12 inhib 0.6% and HPGD block 0.9%.
For C=C(C)C(=O)/C=C/c1ccc(Br)cc1 the results were GLA inh pH 4.5 -3.9, GLA spleen mod -2.0%, ALDH1A1 inh -7.7% and HPGD block -2.7%.
`COc1cc(N=C(N)N=C(N)N)c2ncccc2c1` gave ALDH1A1 inh 9.1%[13.5 µM], ALOX12 inhib -1.9%[11.4 µM] and HPGD block -9.2%.
`COc1cc(C2C(C#N)=C(N)Oc3cc(C)n(CC4CCCO4)c(=O)c32)cc2c1OCO2` (stereo not drawn) gave PNC inhibitor 13.0, GLA inh pH 4.5 -6.3, GLA spleen mod -7.2%, ALDH1A1 inh 25.1µM*, ALOX12 inhib -5.1% and HPGD block -18.5%.
N#Cc1c(SCC(N)=O)nsc1SCc1ccc(Cl)cc1 was read as PNC inhibitor -82.8*, GLA inh pH 4.5 -0.9, GLA spleen mod -1.6%, ALDH1A1 inh -5.5%, ALOX12 inhib -8.1% and HPGD block -12.8%.
For CCc1ccc(/C([O-])=C(/C(=S)NCCN2CCOCC2)[n+]2ccccc2)cc1 the results were GLA inh pH 4.5 3.0, GLA spleen mod 4.8% and ALDH1A1 inh inconclusive.
Screening CCN(CC)S(=O)(=O)c1ccc(C2=NOC3(C2)N(C)c2ccccc2C3(C)C)cc1 (stereo not drawn) returned PNC inhibitor -106.3*, GLA inh pH 4.5 -6.2, GLA spleen mod -1.3%, ALDH1A1 inh inconclusive, ALOX12 inhib 1.8% and HPGD block -17.1%.
`O=C(NC1CCCCC1)C(c1ccc2ncccc2c1)N(Cc1ccccc1)C(=O)c1cccs1` (stereo not drawn) gave PNC inhibitor 38.3, GLA inh pH 4.5 -4.8, GLA spleen mod 9.8%, ALDH1A1 inh inconclusive, ALOX12 inhib -1.5% and HPGD block -5.5%.
For COc1cc([C@@H]2[C@H]3CN(C)CC=C3C(C#N)=C(N)C2(C#N)C#N)cc2c1OCO2 the results were PNC inhibitor -98.5*, GLA inh pH 4.5 -1.7, GLA spleen mod -11.6%, ALDH1A1 inh -5.4%, ALOX12 inhib -9.2% and HPGD block -18.9%.
For COCC(=O)N1CCC[C@@]2(CCN(C(=O)Nc3cccc(F)c3)C2)C1 the results were GLA spleen mod 6.9%, ALDH1A1 inh -0.4%, ALOX12 inhib -2.1% and HPGD block -0.3%.
For COc1ccc(C(C)=O)cc1CSc1nnc(-c2ccncc2)n1C the results were GLA inh pH 4.5 -2.4, GLA spleen mod 0.9% and ALDH1A1 inh -0.3%.
`CC(C)CCNC(=O)CSc1nc2ccccc2s1` gave GLA inh pH 4.5 0.3, GLA spleen mod 0.2% and ALDH1A1 inh 17.8µM*.
Screening COc1cc(CNn2nnnc2N)cc(Br)c1OCc1c(Cl)cccc1Cl returned PNC inhibitor 21.3, GLA inh pH 4.5 1.3, GLA spleen mod -4.7%, ALDH1A1 inh 1.7%, ALOX12 inhib -3.2% and HPGD block 15.8µM*.
`O=C(CSc1n[nH]c(-c2ccco2)n1)Nc1sc2c(c1C(=O)Nc1ccccc1)CCCC2` gave PNC inhibitor 9.5, GLA inh pH 4.5 -5.0, GLA spleen mod 0.7%, ALDH1A1 inh -3.1%, ALOX12 inhib -2.3% and HPGD block -7.1%.
`COc1ccccc1NS(=O)(=O)c1ccc(Cl)c(NC(=O)C(C)N2C(=O)c3ccccc3C2=O)c1` (stereo not drawn) gave PNC inhibitor 29.1, GLA inh pH 4.5 -14.8, GLA spleen mod 6.2%, ALDH1A1 inh 17.8µM*, ALOX12 inhib 16.8% and HPGD block -8.9%.
Screening Clc1nssc1=Nc1ccccc1 returned GLA inh pH 4.5 -0.3, GLA spleen mod 9.6% and ALDH1A1 inh 1.58µM*.
`COc1cc(OC)c2c(c1)OC1Cc3cc(OC)c(OC)cc3C2O1` (stereo not drawn) gave GLA inh pH 4.5 0.2, GLA spleen mod -13.1%[17.5 µM], ALDH1A1 inh 1.9%[13.5 µM], ALOX12 inhib -1.0%[11.4 µM] and HPGD block -6.6%.
`COc1cccc(OC)c1CNC(=O)CCSCc1ccccc1F` gave GLA inh pH 4.5 4.9, GLA spleen mod -1.3% and ALDH1A1 inh inconclusive.
`CCCOc1ccc(C(=O)CCNc2cccc(Cl)c2)cc1` gave GLA inh pH 4.5 6.3, GLA spleen mod 9.7% and ALDH1A1 inh 7.94µM*.
Screening Cc1nn(C)c(Oc2ccccc2)c1CCNC(=O)C(C)(C)C returned GLA inh pH 4.5 6.4, GLA spleen mod -23.7% and ALDH1A1 inh 5.1%.
